Columns and labels:
Experiment in all cases: fraction of 1-bp insertions among edited reads; higher = more 1-bp insertion outcomes
Conditions in all cases: mESC; 2uM; 72 h treatment, harvest day 5
[1] = compound: CCn1c(=O)c(-c2ccc(Cl)cc2Cl)cc2cnc(Nc3ccc(N4CCNCC4)c(F)c3)nc21
[2] = compound: CNc1ccc([N+](=O)[O-])c(Nc2ccc3[nH]ncc3c2)n1
Rifapentine = compound: CO[C@H]1/C=C/O[C@@]2(C)Oc3c(C)c(O)c4c(O)c(c(/C=N/N5CCN(C6CCCC6)CC5)c(O)c4c3C2=O)NC(=O)/C(C)=C\C=C\[C@H](C)[C@H](O)[C@@H](C)[C@@H](O)[C@@H](C)[C@H](OC(C)=O)[C@@H]1C [Rifapentine]
[3] = compound: COc1ccccc1-c1cc(Nc2cccc(CS(N)(=O)=O)c2)ncn1
[4] = compound: C[C@@H]1CN(CC(=O)Nc2ccc3c(c2)Cc2cccc(-c4cc(=O)cc(N5CCOCC5)o4)c2S3)C[C@H](C)O1
[5] = compound: Cc1cc(C)nc(SCC(=O)Nc2ncc(Cc3cccc4ccccc34)s2)n1
[6] = compound: Cc1ccc(C(=O)NCCCCCC(=O)Nc2ccccc2N)cc1
[7] = compound: Cc1cccc(CC(=O)N2CCc3c2ccc(-c2cn(C)c4ncnc(N)c24)c3F)n1
[8] = compound: NC(=O)c1ccc2nc(-c3ccc(Oc4ccc(Cl)cc4)cc3)[nH]c2c1 [Chk 2 inhibitor II (BML-277)]
Tucidinostat (Chidamide) = compound: Nc1cc(F)ccc1NC(=O)c1ccc(CNC(=O)/C=C/c2cccnc2)cc1 [Tucidinostat (Chidamide)]

Target | fraction of 1-bp insertions among edited reads [1] | fraction of 1-bp insertions among edited reads [2] | fraction of 1-bp insertions among edited reads (Rifapentine) | fraction of 1-bp insertions among edited reads [3] | fraction of 1-bp insertions among edited reads [4] | fraction of 1-bp insertions among edited reads [5] | fraction of 1-bp insertions among edited reads [6] | fraction of 1-bp insertions among edited reads [7] | fraction of 1-bp insertions among edited reads [8] | fraction of 1-bp insertions among edited reads (Tucidinostat (Chidamide))
5.0 (DMSO control at this site: 1-bp insertion 0.214, MH deletion 0.567, edited 0.105) CGCTGACCCGAGACCTACGCGAACCGAAATCGGCGACCGGTGCGCAAGCAGGGCTGGCGTC | 0.179 | 0.261 | 0.208 | 0.267 | 0.477 | 0.232 | 0.217 | 0.252 | 0.208 | 0.257
2.0 (DMSO control at this site: 1-bp insertion 0.364, MH deletion 0.356, edited 0.125) GGTGCCCCCGAGACCTACGCGAACCGAAATCGATGTCCGGTGCGCAAGCAGGGCTGGCGTC | 0.368 | 0.43 | 0.334 | 0.457 | 0.745 | 0.397 | 0.451 | 0.471 | 0.378 | 0.433
45.0 (DMSO control at this site: 1-bp insertion 0.017, MH deletion 0.666, edited 0.101) TTACACAGCATGAACTGCTAGGTGATGATGTCAGATTCGGTTTTACTAACTTCTCCAAAAA | 0.0237 | 0.0246 | 0.0255 | 0.037 | 0.0735 | 0.0352 | 0.0235 | 0.0353 | 0.0266 | 0.0198
39.0 (DMSO control at this site: 1-bp insertion 0.328, MH deletion 0.371, edited 0.204) CTGCACAGTCACTTAGGATAGGAGAAGATGATGTATAGGGTTTAGTGGGAGATGTTGCAAG | 0.383 | 0.466 | 0.39 | 0.442 | 0.804 | 0.396 | 0.384 | 0.463 | 0.404 | 0.487
27.0 CCAGAATTAGAACATATCATCTGGACCCTTTTCCATCTGGACCCTTTTCCAGCACACCCTG |  | 0.13 | 0.109 | 0.108 |  | 0.124 | 0.149 |  |  | 0.137
34.0 (DMSO control at this site: 1-bp insertion 0.184, MH deletion 0.385, edited 0.103) ATTATAGGACCCTGAGGGAGCAGAGATGTGGGAATGGGGGCCGAGCCAATTGTGATGTAAG | 0.153 | 0.199 | 0.159 | 0.169 | 0.361 | 0.165 | 0.208 | 0.197 | 0.148 | 0.184
43.0 (DMSO control at this site: 1-bp insertion 0.134, MH deletion 0.714, edited 0.104) AGTTTAACTTACTCCGGCCAAAAAAGAACTGCACCTCTGGAGCGGGTTAGTGGTGGTGGTA | 0.0588 | 0.0932 | 0.0993 | 0.101 | 0.118 | 0.0918 | 0.0831 | 0.0629 | 0.1 | 0.0828
28.0 (DMSO control at this site: 1-bp insertion 0.035, MH deletion 0.77, edited 0.142) TGGTTCTTCCTTTGTAGAGAGTGTTCATCTGGGAATCTGGGACTTGGATGAGACAATCATT | 0.029 | 0.0402 | 0.0344 | 0.0432 | 0.078 | 0.0369 | 0.0388 | 0.0456 | 0.0349 | 0.0493
35.0 (DMSO control at this site: 1-bp insertion 0.01, MH deletion 0.72, edited 0.098) CCACTTTTAGAGAGGGTGAAAATCATCAGTTATCATCAGGGCAACAAATTGCTTTCTCCTA | 0.0264 | 0.00485 | 0.0103 | 0.0267 | 0.125 | 0.0279 | 0.0384 | 0.0134 | 0.0163 | 0.0535
44.0 (DMSO control at this site: 1-bp insertion 0.181, MH deletion 0.512, edited 0.123) ACACATACCTTCTTCGAGGCAGCCAGCATGATGAGACAGGTCTCCCACAAACACATCGTGT | 0.198 | 0.251 | 0.174 | 0.233 | 0.418 | 0.192 | 0.2 | 0.282 | 0.166 | 0.238
32.0 (DMSO control at this site: 1-bp insertion 0.03, MH deletion 0.85, edited 0.898) AGAAGTCCAGGATCAGGGGGACTGGGGTCGGGAGGGTGGGGCAGGAAGGAAGCCAGAATCA | 0.0112 | 0.0188 | 0.0121 | 0.012 | 0.0185 | 0.018 | 0.0164 | 0.0245 | 0.0134 | 0.0163
38.0 (DMSO control at this site: 1-bp insertion 0.063, MH deletion 0.487, edited 0.17) GGGCTGGGTGCTAAAATGAGGAGCTCCAAGAAGACTGAGGTGAACCTGGAGGCCCCTGAGC | 0.0578 | 0.0482 | 0.0681 | 0.0731 | 0.178 | 0.0549 | 0.0526 | 0.0567 | 0.0523 | 0.0633
4.0 (DMSO control at this site: 1-bp insertion 0.146, MH deletion 0.523, edited 0.125) ACGCCTTAGTGCACGAGTGACGGGATAATGTGGTCTCAGGTAATTGATAGGCTTCCAACTT | 0.102 | 0.165 | 0.101 | 0.15 | 0.416 | 0.132 | 0.145 | 0.167 | 0.102 | 0.171
40.0 (DMSO control at this site: 1-bp insertion 0.072, MH deletion 0.192, edited 0.189) GCGAATCAACTGTTCAACAACAGCAGCAGCCACCTGGAGGACTACAGTGGCCTGTCCGTGT | 0.0675 | 0.0835 | 0.0737 | 0.076 | 0.124 | 0.0746 | 0.0721 | 0.0741 | 0.0639 | 0.0778
16.0 (DMSO control at this site: 1-bp insertion 0.172, MH deletion 0.29, edited 0.05) CGGACTGCACACATGGGTAGGATCGTGCACGCGAGGTAGGATCGTGCACGCGAAGTTATTC | 0.169 | 0.225 | 0.14 | 0.213 | 0.32 | 0.169 | 0.149 | 0.208 | 0.191 | 0.172
42.0 (DMSO control at this site: 1-bp insertion 0.145, MH deletion 0.655, edited 0.132) GGGCTAAACCTATGAGCACAGTAGAACTAAGGGTGGGTGGTGTAGCTAAAGAACTTGACCA | 0.133 | 0.175 | 0.139 | 0.162 | 0.436 | 0.149 | 0.138 | 0.158 | 0.15 | 0.203
17.0 (DMSO control at this site: 1-bp insertion 0.112, MH deletion 0.348, edited 0.058) CCATAGCGCGATAAATATGACGGCTCATCCTGTATGACGGCTCATCCTGTATCAACTGTCC | 0.166 | 0.165 | 0.136 | 0.158 | 0.354 | 0.14 | 0.15 | 0.124 | 0.14 | 0.168
